Out of some 69,000 compounds screened, about 950 (1.4%) showed an effect of 50% or more. Shown is part of a subset that was picked to be rich in strong results.

For the test, the system named is Mycobacterium tuberculosis. Briefly: Cornell M. t heat shock assay. Also: in the data most compounds retested in dose-response had high values. Type of test: functional, organism-based. More on the design: dose or concentration left out as unconfirmed.
On to `O=C(N[C@@H]1CN(Cc2ccoc2)[C@@H]2CCCO[C@@H]21)C1CC1.O=C(O)C(F)(F)F`, for which the “Percent Effect” value is on record as -3.228%.
Take `O=C(O)c1cc(/C=C/c2ccc3ccccc3c2)ncn1`: the “Percent Effect” value is 55.05%.
As for `CCN(C(=O)C(C)S(=O)(=O)Cc1nc(C)no1)c1ccccc1` (stereo not given), the figure is -1.269%; as for `O=C(O)C(F)(F)F.O=C1CC[C@]2(CC[C@@H](NCc3ccsc3)CC2)N1Cc1ccccc1`, -7.125%.
As for `Cc1nc(CN2CCCC(N(C)c3cnc4ccccc4n3)C2)no1` (stereo not given), the figure is 68.17%.
Take `Cc1ccc(CNc2ccccc2-n2ccc(C)n2)nc1`: the “Percent Effect” value is given as 73.74%.
Take `Cc1ccc(CN2CCC3(CC2)C(=O)Nc2ccccc23)s1.O=C(O)C(F)(F)F`: the “Percent Effect” value came out at 0.7618%.
Take `Cc1cccc(CN2CC3(CCN(C(=O)N(C)C)CC3)OCC2=O)n1.O=C(O)C(F)(F)F`: the “Percent Effect” value was determined as -24.23%.
On to `Cc1cc(C(=O)NCC2OCCc3cn(CC4CC4)nc32)c(C)[nH]1` (stereo not given), for which the “Percent Effect” value was 105.1%.
As to `CCCNC(=O)Cn1c(C)nn(C(C)(C)C)c1=O`, the “Percent Effect” value is 11.09%.
As for `Cc1ccc(C(=O)N2CCC3(CC2)CN(c2ccccn2)CCO3)cc1.O=C(O)C(F)(F)F`, the figure is -9.264%; as for `COCC1Cn2nnc(-c3cnn(C)c3)c2CN1Cc1ccoc1.O=C(O)C(F)(F)F` (stereo not given), 5.008%; as for `CCOC[C@]12COC[C@H]1CN(Cc1ccc3c(c1)OCO3)C2.O=C(O)C(F)(F)F`, 12.44%.
As for `O=C(O)C(F)(F)F.O=C(O)C(F)(F)F.c1cncc(O[C@@H]2CC[C@H]3[C@H]2OCCN3C2CCCC2)c1`, the figure is -35.82%.
Consider `Cc1ccc(CN2CC[C@@H](NC(=O)c3cccnc3)[C@H](O)C2)o1`, for which the “Percent Effect” value is given as 8.326%.
Turning to `Cc1ccc(CN2CCC3(C2)C(=O)N(CC2CC2)c2ccccc23)s1.O=C(O)C(F)(F)F` (stereo not given), the “Percent Effect” value turned out to be 22.05%.
Consider `O=S1(=O)C[C@@H]2[C@H](C1)N(Cc1cc(Cl)cc(Cl)c1)CCN2CC1CC1`, for which the “Percent Effect” value turned out to be 99.37%.
As for `CNc1cc(C)nc(-c2cc(NC3CCNCC3)nc3[nH]ccc23)n1`, the “Percent Effect” value was -20.27%.
Consider `O=C(O)C(F)(F)F.c1ccc(CN2CCc3ncnc(C4CC4)c3CC2)cc1`, for which the “Percent Effect” value is recorded as -16.81%.
For the compound `c1ccc2c(c1)CN(c1ncnc3c1CCNC3)CCO2`, the “Percent Effect” value was 22.91%.
In the case of `COc1ccccc1CN(CCCn1ccnc1)CC1CCOC1.O=C(O)CC(O)(CC(=O)O)C(=O)O` (stereo not given), the “Percent Effect” value is reported as 0.5182%.
Regarding `Cc1ccc(C(=O)N2CCC3(CCN(C(=O)c4cccnc4)C3)CC2)o1.O=C(O)C(F)(F)F`, the “Percent Effect” value amounted to 1.785%.
The same measure for `CC(C)n1c2ccccc2c2c1cc(C(=O)NCCO)n2C(=O)N(C)C`: 20.51%; for `Cc1cccc(-c2ncc(CNC(C)Cc3ncccc3C)cn2)c1` (stereo not given): 1.404%; for `Cc1nn(C)c(C)c1S(=O)(=O)N1C[C@@H]2C[C@@H](C)O[C@@H]2C1.O=C(O)C(F)(F)F`: 3.558%.
Regarding `Cc1ccc(C(=O)N2CCc3c(CNc4ncccn4)cncc3C2)o1.Cl`, the “Percent Effect” value is -7.52%.
`Cc1nc(C2CCCN2Cc2cc(Cl)c3c(c2)OCO3)no1` (stereo not given): the “Percent Effect” value is on record as 23.975%.
Take `CC(C)OCCCN(Cc1ccncc1)Cc1cc(F)ccc1F.Cl`: the “Percent Effect” value is given as -8.981%.
On to `CN1CCN(Cc2cn3c(n2)CN(Cc2cccc(F)c2)CC3)CC1.O=C(O)C(F)(F)F.O=C(O)C(F)(F)F.O=C(O)C(F)(F)F`, for which the “Percent Effect” value is given as -2.625%.
Turning to `CC1CCCCN1c1nc2c(c(=O)[nH]1)CCN(Cc1ccccn1)C2` (stereo not given), the “Percent Effect” value was -29.02%.
With `O=C(Nc1ccccc1)N1C(CO)[C@]2(O)CC[C@H]1CC2` (stereo not given in full), the “Percent Effect” value was -13.23%.
The same measure for `O=C(O)C(F)(F)F.O=C1[C@H]2CN(Cc3nccs3)C[C@H]2CN1c1ccsc1`: 28.97%.
As to `Cc1noc(C)c1CN1CCCC2(CCN(CC3CCCC3)C2)C1.O=C(O)C(F)(F)F` (stereo not given), the “Percent Effect” value is -3.039%.
On to `CC(C)c1ccc(CN2C(=O)C3(CCNCC3)Nc3ccccc32)cc1`, for which the “Percent Effect” value was 76.57%.
On to `COCC1CC2(CCN(c3ccccn3)CC2)CN1C(C)C.O=C(O)C(F)(F)F.O=C(O)C(F)(F)F` (stereo not given), for which the “Percent Effect” value is -2.762%.
The same measure for `CC(C)NC(=O)[C@H]1C[C@H]2OCC[C@H]2N(Cc2ccc3ccccc3n2)C1.O=C(O)C(F)(F)F.O=C(O)C(F)(F)F`: -9.211%; for `CCOC1COC2(CCN(c3cccc(C)n3)CC2)C1.O=C(O)C(F)(F)F` (stereo not given): -0.3848%.
As to `OC1(c2ccccc2F)CCN(Cc2ccccc2N2CCCC2)CC1`, the “Percent Effect” value was -5.486%.
Consider `CC(C)N(C)Cc1cc(=O)n2c(n1)CN(S(=O)(=O)C1CC1)CCC2.O=C(O)C(F)(F)F`, for which the “Percent Effect” value was 3.887%.
Turning to `CC1(c2ccccc2)CCCN(Cc2cncn2C2CCCC2)C1` (stereo not given), the “Percent Effect” value is on record as 105.4%.
`CC(C)c1noc(CS(=O)(=O)CC(=O)NCC(F)(F)F)n1`: the “Percent Effect” value came out at 45.89%.
Regarding `CN(C)c1nc(N)nc(CN2CCCC2c2cccs2)n1` (stereo not given), the “Percent Effect” value was found to be 97.97%.
For the compound `CCS(=O)(=O)NC[C@]12COC[C@H]1CN(Cc1cccc(OC)c1)C2.O=C(O)C(F)(F)F`, the “Percent Effect” value was determined as -11.48%.
Take `CO[C@H]1CCN(S(=O)(=O)c2cccnc2)[C@@H]2CN(CC3CC3)C[C@H]12.O=C(O)C(F)(F)F.O=C(O)C(F)(F)F`: the “Percent Effect” value came to 2.331%.
Regarding `Cl.O=C(NC1CCCC1)C1(Cc2cc(C3CCOC3)no2)CCNCC1` (stereo not given), the “Percent Effect” value is recorded as 5.68%.
`Cc1ncsc1C(=O)N1CCCCC1c1cc2nc(C)c(C)c(O)n2n1` (stereo not given): the “Percent Effect” value was -18.91%.
Take `Cn1ncc(Cl)c1C(=O)N1CCC(c2nnsc2S(C)(=O)=O)CC1`: the “Percent Effect” value is reported as -21.53%.
As to `Cn1cncc1C(=O)N1CCOC2(COCCN(CC3CC3)C2)C1.O=C(O)C(F)(F)F` (stereo not given), the “Percent Effect” value came out at 41.2%.
As for `CN(C)[C@@H]1CN(Cc2cnn(C)c2)[C@@H]2COC[C@H]12.O=C(O)C(F)(F)F.O=C(O)C(F)(F)F.O=C(O)C(F)(F)F`, the “Percent Effect” value is -14.51%.
As for `CC(C)N(C)CC(=O)NC1CCc2nccn2C1` (stereo not given), the “Percent Effect” value came out at -3.465%.
`CC(C)c1cc(N(C)Cc2cc(C3CC3)on2)n2nccc2n1`: the “Percent Effect” value was determined as 41.46%.
As for `Cc1nc(NC(=O)CCc2c(C)nc3cc(O)nn3c2C)sc1C`, the figure is 27.32%; as for `CC(C)(C)c1cn2c(n1)C(CNCc1ccccn1)CCC2` (stereo not given), 70.45%; as for `COCCNC(=O)Cn1c(C)cc2nc(SC)n(CC(C)C)c(=O)c21`, -7.488%.
As for `CC(=O)N1CCN(C(=O)c2ccc(-c3cccc(C)c3)[nH]c2=O)CC1`, the figure is 14.72%.

The values above are taken from ChEMBL document CHEMBL3988442, “University of Dundee, Small-Polar-MMV Screening Library” (2021).
